From PubChem BioAssay
A selection: hits, their analogues and other compounds. The true share with any hit is near 2.8%.
DRD3 antagonist = antagonists of human D3 dopamine receptor; P35462; D3R cells, DiscoveRx beta-arrestin luminescence, antagonist mode; active compounds read low; max response, negative = inhibition, %; 360,000 compounds, 2.5% hits; AID 652054; in the data active = max response below about -50%; inconclusive = no clear call, values can overlap the other calls; note: % is set by controls: 0 for no effect and ±100 for the full control effect
Target sequence (P35462 whole entry, looked up): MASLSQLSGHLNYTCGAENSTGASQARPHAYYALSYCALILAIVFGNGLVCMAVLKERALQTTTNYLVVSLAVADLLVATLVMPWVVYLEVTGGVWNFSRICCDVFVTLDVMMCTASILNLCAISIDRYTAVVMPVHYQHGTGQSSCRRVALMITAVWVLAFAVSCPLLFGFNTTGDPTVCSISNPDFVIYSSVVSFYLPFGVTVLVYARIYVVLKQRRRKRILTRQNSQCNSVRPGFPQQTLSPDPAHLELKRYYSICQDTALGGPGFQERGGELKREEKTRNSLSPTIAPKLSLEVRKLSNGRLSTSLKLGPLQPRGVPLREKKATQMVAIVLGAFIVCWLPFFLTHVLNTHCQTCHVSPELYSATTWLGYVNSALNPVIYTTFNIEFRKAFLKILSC
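Cells expressing the human receptor were seeded at 1500 cells/well, incubated overnight at 37 degrees C in 5% CO2, then exposed to library compounds with dopamine controls for 90 minutes at 37 degrees C before luminescent detection.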
LDHA inh = LDHA (human) enzyme inhibition; P00338; 480,000 compounds, 0.15% hits; purified LDHA, NADH/diaphorase-resazurin fluorescence; active compounds read low; activity change, % (values are at about 110 or 230 µM); AID 1347041; in the data active = activity change below about -30%; inconclusive = mostly about -25% to -30%;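 note: plate controls were DMSO wells for no effect and wells without enzyme for full effect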
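Resorufin fluorescence (ex540/em590), read at 0 and 20 min after diaphorase/resazurin addition, reports the NADH left after a 5 min room-temperature reaction of 2 nM human LDH5 with 0.06 mM NADH and 0.2 mM pyruvate.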
RGS4 inh = inhibitors of human regulator of G protein signaling 4; P49798; 390,000 compounds, 0.039% hits; Potency, µM (series often up to 114 µM), for inactives: at the highest dose activity change, negative = inhibition, hits mostly inhibitors; Transcreener GDP fluorescence polarization, RGS4-accelerated GTP hydrolysis; active = well fitted inhibition curve with a large enough effect; inconclusive = small, poorly fitted or top-dose-only effect; inactive = no such curve, though single readings can be large or run the other way; note: potency is the fitted concentration of half-maximal effect; % is set by controls: 0 for no effect and ±100 for the full control effect; nearly all actives have a fitted effect of over 75% in size
Target sequence (P49798 whole entry, looked up): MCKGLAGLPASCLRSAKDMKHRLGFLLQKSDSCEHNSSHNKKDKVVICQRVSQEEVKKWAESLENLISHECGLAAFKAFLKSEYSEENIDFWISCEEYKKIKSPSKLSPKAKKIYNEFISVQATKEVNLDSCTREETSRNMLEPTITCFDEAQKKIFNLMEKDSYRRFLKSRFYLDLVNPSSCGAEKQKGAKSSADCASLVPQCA
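MLSMR compounds (23 nl, pin-transferred) preincubated 10 min at room temperature with a 500nM (2x) first reagent, then RGS4 at 900nM (2x) plus Transcreener GDP mix added; fluorescence polarization (620/688 nm) read before and after 90 min at 30 °C.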
PI4K2A block = inhibitors of human PI4K2A; Q9BTU6; purified PI4K2A, ADP-Glo luminescence, 1 h; active compounds read low; activity change, negative = inhibition, % at 76.9 µM; 420,000 compounds, 0.13% hits; AID 1346378; in the data active = activity change below about -50%; inconclusive = mostly about -30% to -49%;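 note: -100% = wells without enzyme as full effect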
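In this quantitative HTS, ADP production by PI4K2A was quantified luminescently after 1 h at ambient temperature; 100 microM adenosine served as plate-quality control.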
Akt phos inh = inhibitors of Akt phosphorylation. Neuro2A IGF-stimulated pAkt S473 HTRF, 20 min; active compounds read low. activity change, % for hits at 50 µM. 360,000 compounds, 0.32% hits; in the data active = activity change below about -80%; inconclusive = mostly about -51% to -80%; note: % is set by controls: 0 for no effect and ±100 for the full control effect
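Neuro2A cells (4,500/well, DMEM with 0.5% FBS) were treated with compound at a single 50 µM final concentration, stimulated with 6 nM IGF for 20 min at 37 °C, and lysed. Phospho-Akt Ser473 was read by HTRF as 665/615 ratio ×10^4.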
D3 ag = D3 dopamine receptor (human) agonism; P35462; D3R DiscoveRx beta-arrestin cells, luminescence, 90 min; max activation, %; 410,000 compounds, 0.58% hits; AID 652048; in the data active = max activation above about 30%; note: 0% is about no effect
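Agonist-mode cell screen: cells plated at 1500/well and incubated overnight at 37 °C, then exposed to library compounds for 90 min at 37 °C. Detection reagent was added for 30–60 min at room temperature, and luminescence was read.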
* = called active by the depositor; [ ] = another dose, or the depositor's remark.

O=C(Cc1cccc(F)c1)NCCc1c[nH]c2ccccc12 was read as LDHA inh 1.
`CN1CCc2c(sc(NC(=O)c3ccco3)c2C(N)=O)C1` gave DRD3 antagonist inconclusive, LDHA inh -8, RGS4 inh -27%, PI4K2A block -6, Akt phos inh inactive and D3 ag -14.
For COc1ccc2c(c1)cc(C(=O)Nc1ccccc1C)n2C the results were LDHA inh 1.
For CC1(Oc2ccccc2-c2ccno2)CCN(Cc2csc3ccccc23)C1 (centres undefined) the results were DRD3 antagonist -78*, LDHA inh -7, PI4K2A block 1, Akt phos inh inactive and D3 ag -21.
Cc1cccc(N(CC(=O)N2CCCCCC2)S(C)(=O)=O)c1C was read as DRD3 antagonist 5, LDHA inh -6, RGS4 inh 25%, PI4K2A block 4, Akt phos inh inactive and D3 ag 5.
`CC1(C)CC(=O)C2=C(C1)N(N1CCOCC1)C(N)=C(C#N)C2c1ccccc1Cl` (centres undefined) gave LDHA inh 8.
For COc1ccc(CN2CCN(Cc3ccco3)CC2)cc1OC the results were DRD3 antagonist -4, LDHA inh -34*, RGS4 inh -2%, PI4K2A block 4, Akt phos inh inactive and D3 ag -13.
Screening NS(=O)(=O)c1ccc(N=Nc2c(-c3ccccc3)[nH]n(-c3nc(-c4ccccc4)cs3)c2=O)cc1 returned DRD3 antagonist -66*, LDHA inh -6, RGS4 inh 4%, PI4K2A block -1, Akt phos inh inactive and D3 ag -32.
Screening Cc1ccc(OCC(O)Cn2c(N)nc3c2c(=O)n(C)c(=O)n3C)cc1 (centres undefined) returned DRD3 antagonist 3, LDHA inh 5, RGS4 inh 38%, PI4K2A block 4, Akt phos inh inactive and D3 ag 53*.
Screening O=S(=O)(NCc1ccc(Cl)cc1)c1cnc[nH]1 returned DRD3 antagonist -12, LDHA inh -5, RGS4 inh -6%, PI4K2A block -8, Akt phos inh inactive and D3 ag -2.
`OC(CSc1ccccc1Cl)CN1CCN(c2ccccc2F)CC1` (centres undefined) gave DRD3 antagonist -67*, LDHA inh 0, RGS4 inh 7%, PI4K2A block 1, Akt phos inh inactive and D3 ag 1.
Screening CCS(=O)(=O)N1CCC(NC(=O)c2ccccc2C(=O)c2ccc(Cl)cc2)CC1 returned LDHA inh -31*.
CCCn1c2c(c(=N)c3c1CCC3)CCC2 was read as DRD3 antagonist 12, LDHA inh -13, RGS4 inh 2%, PI4K2A block -2, Akt phos inh inactive and D3 ag 22.
For COc1cccc(C(=O)Oc2c(CN3CCOCC3)cc(Cl)c3cccnc23)c1 the results were DRD3 antagonist -8, LDHA inh 11, RGS4 inh -25%, PI4K2A block -21, Akt phos inh inactive and D3 ag -23.
Screening CC(C)Cn1nc(C(=O)Nc2nc(-c3ccc4c(c3)OCCO4)cs2)c2ccccc2c1=O returned LDHA inh 14.
CCOC(=O)c1ccc(COC(=O)CCc2nc3ccccc3[nH]c2=O)o1 was read as DRD3 antagonist 35, LDHA inh -3, RGS4 inh 16%, PI4K2A block -4, Akt phos inh -103%* and D3 ag 0.
For COc1ccc(C(C)NC(=O)C2CCN(CCOc3ccc(Cl)cc3Cl)CC2)cc1OC (centres undefined) the results were DRD3 antagonist -92*, LDHA inh 1, PI4K2A block -4, Akt phos inh inactive and D3 ag -4.
Screening O=C(c1cccc(F)c1)N1CCC(N2CCCCCC2)CC1 returned DRD3 antagonist -74*, LDHA inh -16, RGS4 inh -10%, PI4K2A block 1, Akt phos inh inactive and D3 ag 3.
`COc1ccc(CCNC(=O)CCc2c(C)nn(CC(C)C)c2C)cc1OC` gave LDHA inh -5.
Screening CC(C)(C)CC(=O)C(C#N)C(=O)Nc1ccccc1Cl (centres undefined) returned LDHA inh -13.
CCN1C(=NCCc2ccc(Br)cc2)N[C@@H](c2ccccc2)[C@H](C(=O)OC)[C@H]1C was read as DRD3 antagonist -88*, LDHA inh -9, RGS4 inh -31%, PI4K2A block 0, Akt phos inh inactive and D3 ag -50.
`Cc1ccc(C)c(Cc2c(C)nc3c(C(=O)N4CCOCC4)cnn3c2C)c1` gave DRD3 antagonist -9, LDHA inh -1, RGS4 inh -12%, PI4K2A block 4, Akt phos inh inactive and D3 ag 31*.
`COc1ccc(N(C)S(=O)(=O)c2cccc(C(=O)NCC(c3ccco3)N3CCCC3)c2)cc1` (centres undefined) gave DRD3 antagonist -57*, LDHA inh -6, RGS4 inh -20%, PI4K2A block -3, Akt phos inh inactive and D3 ag -27.
For COc1ccc(NC(=O)CO/N=C2\CCCc3nonc32)cc1 the results were DRD3 antagonist inconclusive, LDHA inh -5, RGS4 inh -5%, PI4K2A block 2, Akt phos inh inactive and D3 ag 0.
For CCOC(=O)C1(Cc2ccccc2C(F)(F)F)CCN(C(C)CCn2cccn2)CC1 (centres undefined) the results were DRD3 antagonist -50*, LDHA inh -2, RGS4 inh -9%, PI4K2A block -6, Akt phos inh inactive and D3 ag -26.
Cc1ccc(CN2CCN(C/C=C/c3ccc(F)cc3)CC2CCO)o1 (centres undefined) was read as DRD3 antagonist -93*, LDHA inh -8, RGS4 inh 23%, PI4K2A block 3, Akt phos inh inactive and D3 ag -14.
For COc1ccc(C(=O)NCc2ccc(OCCN(C)C)cc2)cc1OC the results were DRD3 antagonist -72*, LDHA inh -8, RGS4 inh -6%, PI4K2A block -3, Akt phos inh inactive and D3 ag -76.
Cc1ccc(C)c(NCc2cc3cccc(C)c3[nH]c2=O)c1 was read as LDHA inh -2.
Screening Cc1ccc(/C=N/N2C(=S)SC(C)(C)C2N(O)C(=O)Nc2ccc([N+](=O)[O-])cc2)cc1 (centres undefined) returned DRD3 antagonist -58*, LDHA inh 4, RGS4 inh -38%, PI4K2A block -4, Akt phos inh inactive and D3 ag -7.
Screening COc1cc(OC)c(NC(=O)NC(C(=O)N2CCc3ccccc32)C(C)C)cc1Cl (centres undefined) returned LDHA inh 7.
